Assay [1] concerns Staphylococcus aureus. Put plainly: Antibacterial activity against Staphylococcus aureus MRSA ATCC 43300 (CO-ADD:GP_020); MIC in CAMBH media using NBS plates, by Resazurin F(560/590). The settings on record: Concentration 20 uM, ASSAY_TEST Inhibition of Bacterial Growth, detection method Resazurin, Fluorescence (ex560/em590), MEDIA CAMHB, plate type 384well, CORNING #3640, time 18 hr. The format is functional.

The subject of assay [2] is Acinetobacter baumannii. As to the kind of experiment: Antibacterial activity against Acinetobacter baumannii ATCC 19606 (CO-ADD:GN_034); MIC in CAMBH media using NBS plates, by Resazurin F(560/590). The format is functional. The settings on record: Concentration 20 uM, ASSAY_TEST Inhibition of Bacterial Growth, detection method Resazurin, Fluorescence (ex560/em590), MEDIA CAMHB, plate type 384well, CORNING #3640, time 18 hr. (In general: Alamar Blue is a resazurin reagent that responds to reducing activity.)

Assay [3] concerns Escherichia coli. As to the kind of experiment: Antibacterial activity against Escherichia coli ATCC 25922 (CO-ADD:GN_001); MIC in CAMBH media using NBS plates, by Resazurin F(560/590). It is filed as functional. The following applies: Concentration 20 uM, ASSAY_TEST Inhibition of Bacterial Growth, detection method Resazurin, Fluorescence (ex560/em590), MEDIA CAMHB, plate type 384well, CORNING #3640, time 18 hr.

Assay [4] relates to Klebsiella pneumoniae. The following applies: Concentration 20 uM; ASSAY_TEST Inhibition of Bacterial Growth; detection method Absorption (OD600); MEDIA CAMHB; plate type 384well; NBS; CORNING #3640; time 18 hr.
For assay [5], the system named is Candida albicans. The following applies: 20 µM.
The test system of assay [6] is Cryptococcus neoformans. The following applies: Concentration 20 uM; ASSAY_TEST Inhibition of Fungal Growth; detection method Resazurin; Absorption (OD600-OD570); plate type 384well; NBS; CORNING #3640.

For part of these data: Measured potencies and affinities stand elsewhere.

For orientation: Inhibition means the relative decrease from the control value, in per cent. `NNC(=O)CNC(=O)Nc1nnc(S)s1`: the Inhibition was 1.09% in assay [1]; 15.79% in assay [2]; -4.75% in assay [3]; 16.78% in assay [4]; 2.5% in assay [5]; -8.13% in assay [6].

As to `COc1ccc(/N=C\c2c(O)ccc3c2oc2cc(Cl)c(O)c(Cl)c23)cc1`, the Inhibition is -3.23% in assay [1]; 0.5% in assay [2]; -4.89% in assay [3]; 17.64% in assay [4]; 2.89% in assay [5]; -10.03% in assay [6].

With `Oc1nc2ccccc2n1C1=CCNCC1`, the Inhibition in assay [1] was -11.2%; in assay [2], -15.97%; in assay [3] it was 0.33%; in assay [4] it was 8.73%; in assay [5], 2.14%; in assay [6], -5.4%.

On to `O=C(O)c1cncc(Br)c1`, for which the Inhibition was 13.85% in assay [1]; -13.95% in assay [2]; 3.81% in assay [3]; 4.04% in assay [4]; 6.23% in assay [5]; -7.23% in assay [6].

In the case of `C=CCNC(=S)NCC=C`, the Inhibition in assay [1] is 10.5%; in assay [2], -8.96%; in assay [3], 3.32%; in assay [4], 27.24%; in assay [5], 1.09%; in assay [6] it was 2.25%.

Regarding `CN(C)c1ccc(/C=C(\C#N)C(=O)c2ccccc2)cc1`, the Inhibition in assay [1] is 3.86%; in assay [2] it was -12.37%; in assay [3], 8.74%; in assay [4], 11.84%; in assay [5], 4.91%; in assay [6] it was -12.58%.

On to `Cc1ccc(Nc2nnc(-c3ccc4c(c3)OCO4)o2)c(C)c1`, for which the Inhibition in assay [1] was 30.86%; in assay [2] it was -8.42%; in assay [3] it was 5.86%; in assay [4], 21.23%; in assay [5], 28.8%; in assay [6], -3.73%.

On to `c1ccc(-n2ncc3cccnc32)cc1`, for which the Inhibition in assay [1] is 6.65%; in assay [2], -2.45%; in assay [3], 7.04%; in assay [4], 9.31%; in assay [5] it was -0.36%; in assay [6], -9.65%.

Consider `CC(=O)NCC(O)c1ccc([N+](=O)[O-])cc1` (configuration not stated), for which the Inhibition in assay [1] was 9.36%; in assay [2], -9%; in assay [3], 7.49%; in assay [4], 22.16%; in assay [5], 1.24%; in assay [6], 2.12%.

In the case of `Nc1ccc(C(=O)c2cccs2)cn1`, the Inhibition in assay [1] was 33.76%; in assay [2], 0%; in assay [3], 26.4%; in assay [4], 9.25%; in assay [5], 8.82%; in assay [6], -0.14%.

In the case of `C#CC(C)OCC1CNC(=S)O1` (configuration not stated), the Inhibition worked out at 8.34% in assay [1]; 0.13% in assay [2]; 10.24% in assay [3]; 3.71% in assay [4]; 4.06% in assay [5]; 15.9% in assay [6].

Turning to `CCOC(=O)C1=C(N)N=C(N)C1=Nc1ccc(OC)cc1`, the Inhibition is 10.45% in assay [1]; -11.35% in assay [2]; 6.73% in assay [3]; 4.94% in assay [4]; -1.95% in assay [5]; -7.84% in assay [6].

On to `CCCOc1ccc(-c2nc(-c3ccc([N+](=O)[O-])cc3)cs2)cc1`, for which the Inhibition in assay [1] was 9.47%; in assay [2], 16.16%; in assay [3] it was 3.67%; in assay [4], 10.79%; in assay [5] it was 5.94%; in assay [6], -3.16%.

As for `NC(=O)NC1NC(=O)NC1=O` (configuration not stated) [ALLANTOIN], the Inhibition is 12.16% in assay [1]; -7.41% in assay [2]; 9.38% in assay [3]; 18.45% in assay [4]; 2.26% in assay [5]; -7.8% in assay [6].

Take `Cc1cccc2c1c1ccc3c(c1n2C)C(=O)C=CC3=O`: the Inhibition in assay [1] was -3.83%; in assay [2], -13.4%; in assay [3], 14.66%; in assay [4], 10.43%; in assay [5], 16.9%; in assay [6], 1.61%.

Consider `CN(C)c1nc(Cl)nc2c1nc(Cl)n2C1CCCCO1` (configuration not stated), for which the Inhibition was 8.01% in assay [1]; -7.69% in assay [2]; 0.28% in assay [3]; 5.28% in assay [4]; 1.95% in assay [5]; -3.53% in assay [6].

As for `O=C(Nc1ccccc1)Nc1ccccn1`, the Inhibition is 15.92% in assay [1]; -11.25% in assay [2]; 6.37% in assay [3]; 12.38% in assay [4]; 3.3% in assay [5]; -4.64% in assay [6].

With `Cc1ccc(Nc2nnc(S)s2)cc1F`, the Inhibition in assay [1] is -5.24%; in assay [2], -6.73%; in assay [3], 5.51%; in assay [4] it was 11.86%; in assay [5], 12.1%; in assay [6] it was 17.67%.

With `CNc1nc(SC)n(C)c(=O)c1N=O`, the Inhibition was 10.57% in assay [1]; -4.07% in assay [2]; 13.38% in assay [3]; 9.07% in assay [4]; -3.41% in assay [5]; -15.4% in assay [6].

`O=Cc1c[nH]c2ncccc12`: the Inhibition in assay [1] was 3.78%; in assay [2] it was -8.67%; in assay [3], 4.47%; in assay [4], 13.98%; in assay [5], 4.83%; in assay [6], -7.37%.

With `O=C(O)c1ccc(O)c(O)c1` [PROTOCATECHUIC ACID], the Inhibition in assay [1] is 11.87%; in assay [2] it was -8.73%; in assay [3], 11.18%; in assay [4], 17.43%; in assay [5], -0.18%; in assay [6] it was -4.26%.

For `CN1N=C/C(=C/NC(N)=O)C1=O`, the Inhibition in assay [1] was -2.54%; in assay [2], -2.43%; in assay [3], 9.08%; in assay [4], 2.78%; in assay [5] it was 0.49%; in assay [6], -3.93%.

For the molecule `Clc1c(Cl)c(Cl)c2[nH]nnc2c1Cl`, the Inhibition in assay [1] is -10.41%; in assay [2], -8.91%; in assay [3], 8.31%; in assay [4] it was 1.32%; in assay [5], 18.5%; in assay [6], -10.27%.

With `O=C(O)C(c1ccccc1)C1(O)CCCCC1` (configuration not stated), the Inhibition was 4.6% in assay [1]; -11.34% in assay [2]; 11.15% in assay [3]; 5.64% in assay [4]; 0.92% in assay [5]; -11.66% in assay [6].

Turning to `Cc1ccc(/N=N/c2ccc(N)cc2C)c(S(N)(=O)=O)c1`, the Inhibition in assay [1] is -7.58%; in assay [2], -6.13%; in assay [3], 2.58%; in assay [4], 0.06%; in assay [5], 2.21%; in assay [6], -0.55%.

Consider `Cc1ccc(-c2cssc2=S)cc1`, for which the Inhibition in assay [1] is -26.91%; in assay [2], -10.22%; in assay [3], -20.59%; in assay [4] it was 2.16%; in assay [5] it was 13.1%; in assay [6], 11.55%.

Regarding `Cc1ccc(C)c(N2CCN(c3ccncc3N)CC2)c1`, the Inhibition was -5.41% in assay [1]; -5.32% in assay [2]; 7.02% in assay [3]; 8.69% in assay [4]; 3.75% in assay [5]; -6.74% in assay [6].

For the molecule `O=C(Nc1ccc(Cl)c(Cl)c1)c1ccc(Cl)c(Cl)c1`, the Inhibition in assay [1] is 18.37%; in assay [2] it was 5.32%; in assay [3], 2.55%; in assay [4], 6.19%; in assay [5], -2.44%; in assay [6], -2.12%.

Turning to `O=C(NC(=S)Nc1cccc(O)c1)c1ccco1`, the Inhibition was 2.34% in assay [1]; -0.89% in assay [2]; 12.02% in assay [3]; -1.93% in assay [4]; 0.31% in assay [5]; -18.75% in assay [6].

In the case of `Oc1cc(CNC2CCCCC2)c(O)cc1CNC1CCCCC1`, the Inhibition in assay [1] is 1.43%; in assay [2], -9.92%; in assay [3] it was 2.36%; in assay [4] it was 11.38%; in assay [5], 5.97%; in assay [6] it was -6.29%.

For `COc1ccc(C2C3=C(COC3=O)Oc3cc4c(cc32)OCO4)cc1OC` (configuration not stated), the Inhibition in assay [1] is 25.54%; in assay [2], -8.11%; in assay [3], 12.52%; in assay [4], 17.02%; in assay [5], 0.53%; in assay [6], -1.21%.

For `COc1ccc(C(=S)N2CCN(c3ccccc3Cl)CC2)cc1OC`, the Inhibition in assay [1] is 21.01%; in assay [2], 9.29%; in assay [3] it was 8.55%; in assay [4], 6.8%; in assay [5] it was 6.76%; in assay [6], -9.03%.

Take `Cc1ccc(-c2cc(C(=O)O)c3ccccc3n2)c(C)c1`: the Inhibition in assay [1] is 11.92%; in assay [2], 8.6%; in assay [3] it was -3.13%; in assay [4] it was 18.95%; in assay [5] it was 8.35%; in assay [6], -6%.

In the case of `NS(=O)(=O)c1ccc(NC2(C(=O)O)CCCC2)cc1`, the Inhibition in assay [1] is 11.74%; in assay [2], 13.36%; in assay [3], -10.3%; in assay [4], 11.38%; in assay [5], 4.41%; in assay [6] it was 18.42%.

For `COc1cnc(SC)nc1Nc1ccc(C#N)cc1`, the Inhibition in assay [1] is 3.83%; in assay [2], 28.01%; in assay [3] it was 14.33%; in assay [4] it was 23.54%; in assay [5] it was 4.47%; in assay [6] it was -3.99%.

Regarding `Oc1ccc(/N=N/c2ccccc2)c(O)c1/N=N/c1ccccc1`, the Inhibition in assay [1] is -22.17%; in assay [2], 3.79%; in assay [3] it was -20.22%; in assay [4] it was -6.85%; in assay [5] it was 8.07%; in assay [6] it was 33.55%.

`Cc1ccc(S(=O)(=O)N2CC=C(N)N2)cc1`: the Inhibition in assay [1] is 16.25%; in assay [2] it was -10.87%; in assay [3], 9.9%; in assay [4], 8.77%; in assay [5], -1.38%; in assay [6] it was -12.82%.

Values taken from ChEMBL document CHEMBL4296182, “CO-ADD screening of NIH NCI Diversity Set V”.
